From PubChem BioAssay (NCATS)
Results filed as inconclusive are left out. Entries that show only a call come without a potency. Active and inactive are the calls of the source. Calls come from the whole dose curve; as a rule, active = well fitted inhibition curve with a large enough effect; inconclusive = small, poorly fitted or top-dose-only effect; inactive = flat fitted curve, though single readings scatter.

These compounds were tested against Calcium and integrin-binding protein 1 (Homo sapiens) (UniProt Q99828) (assay: Primary qHTS for Identification of Calcium Integrin Binding Protein 1 (CIB1) Competitor (AID 1508620;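 note: GST tagged CIB1 binding a fluorescein labelled alphaIIb integrin peptide tracer; top concentration of the series differs between compounds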)). Conditions: CIB1-GST / FITC-alphaIIb peptide fluorescence polarization; series mostly up to 114 µM.
Chain of Calcium and integrin-binding protein 1 (Homo sapiens) (Q99828 whole entry, looked up): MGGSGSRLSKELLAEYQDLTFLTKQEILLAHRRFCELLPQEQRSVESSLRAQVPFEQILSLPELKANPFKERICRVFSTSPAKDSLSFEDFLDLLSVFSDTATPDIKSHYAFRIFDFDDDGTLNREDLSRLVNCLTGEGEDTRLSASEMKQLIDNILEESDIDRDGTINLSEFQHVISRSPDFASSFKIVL
Summary of the method: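 Fluorescence polarization competition: CIB1-GST (1 uM final) preincubated with compound 15 min at room temperature, then FITC-labeled alphaIIb peptide (100 nM final) added for another 15 min. Polarization read at Ex 480/Em 540.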

Compound | Potency
COc1ccc(-c2nc3ccccc3c(=O)n2Cc2ccco2)cc1COc1c(C)cccc1C | inactive
CN(CC(F)(F)F)c1nc(NCc2ccc(-c3cccnc3)cc2)c2ccccc2n1 | inactive
COc1ccc(-c2cnc(N3CCC(C(N)=O)CC3)s2)cc1OC | inactive
O=C(Nc1ccc(-c2nc3ccccc3[nH]2)cc1)Nc1ccc2c(c1)CCCO2 | inactive
Cc1cccc(C[C@H](C(=O)O)N2C(=O)c3ccc(C(=O)O)cc3C2=O)c1 | inactive
Fc1cc(Nc2nc(-c3ccncc3)nc3ccccc23)ccc1-n1cncn1 | inactive
NC(=O)C1CCN(c2nc(-c3cccc(Br)c3)cs2)CC1 | inactive
O=C(Nc1ccc(-c2nc3ccccc3[nH]2)cc1)c1ccc2ncsc2c1 | inactive
FC(F)(F)c1ccccc1-c1nc(NCc2ccccc2)c2ccccc2n1 | inactive
c1nc(N2CCOCC2)c2cc(-c3ccc4c(c3)OCO4)ccc2n1 | inactive
O=C(CNC(=O)c1ccccc1)N[C@H](C(=O)Nc1cc(C(F)(F)F)ccc1Cl)c1ccccc1 | inactive
[O-][n+]1onc(-c2ccccc2)c1CO | inactive
Cc1ccnc(NC(=S)N2CCC(Nc3cccc(C(F)(F)F)c3)CC2)c1 | inactive
COc1ccc(O)c(-c2nc3ccccc3c(=O)n2Cc2ccccc2)c1 | inactive
Cc1ccc(OCCn2c(CCNC(=O)Cc3cc(F)ccc3F)nc3ccccc32)cc1 | inactive
Cc1sc(NC(=O)Cc2ccc3c(c2)OCO3)nc1-c1ccc2c(c1)CCN2C(=O)c1ccccc1F | inactive
CC(C)(C)c1ccccc1Nc1nc(C#N)nc(NC2CCCC2)n1 | inactive
Cc1cc2c(s1)c1cnn(Cc3ccccc3F)c(=O)c1n2Cc1ccccc1F | inactive
COc1ccc(C2c3c(ncn(Cc4ccccc4)c3=N)Oc3ccc4ccccc4c32)cc1OC (stereo not given) | inactive
COc1ccc(CNc2ccc(S(=O)(=O)Nc3nccs3)cc2)c(O)c1 | inactive

Compound | Potency
COc1cc(-c2ccc3ncnc(NCc4cccs4)c3c2)cc(OC)c1OC | inactive
Cc1cc(C)nc(NC(=S)N2CCN(c3nccc4occc34)CC2)c1 | inactive
O=S(=O)(Nc1nccs1)c1ccc(NCc2cccc(Cl)c2Cl)cc1 | inactive
Fc1cc(Nc2nc(-c3ccncc3)nc3ccccc23)ccc1N1CCCCC1 | inactive
O=C(O)c1ccc(S(=O)(=O)N[C@H](Cc2ccc(O)cc2)C(=O)O)cc1 | inactive
Cc1ccnc(NC(=S)N2CCN(C)CC2)c1 | inactive
Cc1cc(C)nc(NC(=S)N2CCN(c3ncccc3Cl)CC2)c1 | inactive
CCCCN(CCCNC(=S)NCCCc1cnc[nH]1)c1ccc(Br)cn1 | inactive
COc1ccc(C(=O)Nc2ccc(-c3nc4ccccc4[nH]3)cc2)cc1F | inactive
Cn1c2ccsc2c2cnn(Cc3ccccc3F)c(=O)c21 | inactive
O=C1c2ccccc2C(=O)N1c1cccc2ncccc12 | inactive
O=c1c2ccc([N+](=O)[O-])cc2nc2sc(Nc3ccc4c(c3)CCC4)nn12 | inactive
N#CC1=C(Nc2nc3ccccc3o2)OC2=C(C(=O)CCC2)C1c1[nH]ncc1Cl (stereo not given) | inactive
COc1ccc(C2=Nn3c(nnc3-c3ccc(OC)c(OC)c3)SC2)c(OC)c1 | inactive
COc1ccc(C2Nc3ccccc3C(=O)N2CCc2ccc(Cl)cc2Cl)cc1COc1ccc(NC(C)=O)cc1 (stereo not given) | inactive
O=C1Nc2ccccc2/C1=C\c1ccc(C(=O)O)cc1 | inactive
Cc1ccc(S(=O)(=O)N2CCN(c3nc(-c4ccco4)nc4ccccc34)CC2)cc1 | inactive
CCOc1ccc(C(=O)Nc2ccc(-c3nc4ccccc4[nH]3)cc2)cc1 | inactive
O=C1CCCC2=C1C(c1cccc(F)c1)N=C(Nc1nc3ccccc3o1)N2 (stereo not given) | inactive
CCOC(=O)/C=C/c1cc(F)c(S(=O)(=O)N2CCN(S(=O)(=O)c3ccc4c(c3)OCCO4)CC2)cc1F | inactive
